Experimental data taken from PubChem BioAssay (NCATS).
Records with an inconclusive call do not appear. Calls of active or inactive are those of the source. Unless noted, calls come from the whole dose curve; as a rule, active = well fitted curve in the direction sought with a large enough effect; inconclusive = small, poorly fitted or top-dose-only effect, or another doubt; inactive = no such curve, though single readings can be large; an effect the other way counts as inactive or inconclusive.

What was measured:
[1] = AP1 Signaling Pathway (AID 357; active = well fitted curve in either direction with a large enough effect, not every such curve was filed as active;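 note: ME-180 reporter cells stimulated with EGF at its EC50 level; % is set by controls: 0 for no effect and ±100 for the full control effect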)
Procedure, shortened: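 In this screen, ME-180 cells in Opti-MEM with 0.5% dialyzed FBS received EC50 EGF and compound titrations for 5 h. AP-1 reporter beta-lactamase was detected via CCF4 ratio, giving AC50 for positive and negative modulators.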

[2] = Stat Signaling Pathway (AID 446; active = well fitted curve in either direction with a large enough effect, not every such curve was filed as active;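 note: ME-180 cervical cancer cells given 40 pM IL-6 alongside compound; SIE-controlled beta-lactamase reporter measured as 460/530 nm FRET emission ratio; % is set by controls: 0 for no effect and ±100 for the full control effect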)
Procedure, shortened: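 Compound effects on IL-6-induced STAT reporter activity were measured in ME-180 cells. After overnight culture, cells were co-treated with 40 pM IL-6 for 5 hrs before beta-lactamase substrate loading at room temperature.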

[3] = biological target: Glucocorticoid receptor (Homo sapiens) (UniProt P04150); experiment: GR-GFP Redistribution (AID 450;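 active = compounds whose dose series gives a full or clear partial fitted curve of increased nuclear translocation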; note: potency is the fitted concentration of half-maximal effect); conditions: U2OS GR-GFP nuclear translocation, laser cytometry, 2 h
[4] = biological target: Mitogen-activated protein kinase 10 (Mus musculus) (UniProt Q61831); experiment: JNK3 AlphaScreen Assay (AID 530; active = well fitted curve in either direction with a large enough effect, not every such curve was filed as active;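 note: kinase came from lysate of stimulated human HepG2 cells; signal reports phosphorylation of biotinylated GST-cJun 1-79 at Ser73 with 10 µM ATP; % is set by controls: 0 for no effect and ±100 for the full control effect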)
Procedure, shortened: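 Biotinylated GST-cJun(1-79) served as substrate for JNK3 in HepG2 lysates stimulated with IL-1beta and TNF-alpha. ATP was 10 uM final, pH 7.6. Ser73 phosphorylation was quantified by AlphaScreen (680 nm excitation).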

[5] = biological target: 3',5'-cyclic-AMP phosphodiesterase 4B (Homo sapiens) (UniProt Q07343); experiment: qHTS Assay for Inhibitors of PDE-IV (AID 607; active = well fitted activation curve with a large enough effect in the main read-out, with a control signal flat, not every such curve was filed as active; note: % of control where 0% means no effect)
Procedure, shortened: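 ACTOne HEK293 cells carry a modified cAMP-gated CNG channel and express endogenous PDE4; plated 1000 cells/well, compounds up to 22.9 uM final. Membrane-potential dye fluorescence (ex 535/em 590) was read; parental cells received 10 uM forskolin + 100 uM RO 20-1724.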

[6] = qHTS Assay for Lipid Storage Modulators (AID 1519; calls by dose curve); conditions: Drosophila S3 cells, BODIPY lipid droplet/cell ratio, laser cytometry, cells loaded with oleic acid; for activity change, negative = inhibition: at 25.7 µM (top of the series)
Procedure, shortened: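 Cells seeded at 5,000 per well were treated with compounds over a concentration series and loaded with oleic acid (400 uM, as added). Lipid droplet fluorescence (488 nm excitation, 500-530 nm channel) was read by laser-scanning cytometry and normalized to 20 uM Triacsin C.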

[7] = biological target: ATP-dependent 6-phosphofructokinase (Trypanosoma brucei brucei) (UniProt O15648); experiment: qHTS Assay to Find Inhibitors of T. brucei phosphofructokinase: hit validation (AID 492961);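 note: luminescence reports ADP formed as PFK phosphorylates fructose-6-phosphate with ATP; % is set by controls: 0 for no effect and ±100 for the full control effect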
Procedure, shortened: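 Percent activity derived from corrected luminescence, normalized between 0x and 1x enzyme controls, then fitted to concentration-response curves. Conditions: 1.25 nM PFK, 0.1 mM ATP, 0.5 mM F6P, 45 min RT.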

[8] = biological target: Ubiquitin carboxyl-terminal hydrolase 1 (Homo sapiens) (UniProt O94782); experiment: Inhibitors of USP1/UAF1: Pilot qHTS (AID 504865);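 note: rhodamine fluorescence freed from ubiquitin-rhodamine substrate followed over time; top concentration of the series differs between compounds; % is set by controls: 0 for no effect and ±100 for the full control effect; nearly all actives have a fitted effect of over 35% in size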
Procedure, shortened: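 1nM USP1/UAF1 + cpd, 15 min RT; start w/ Ub-Rho 150nM final; kinetic FL 480/540 nm, 6 reads q60 s. Buffer 50mM HEPES pH 7.8, 0.5mM EDTA, 1mM TCEP, 0.01% Tween-20, 0.1 mg/ml BSA.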

[9] = biological target: Luciferin 4-monooxygenase (Photinus pyralis) (UniProt P08659); experiment: Biochemical firefly luciferase enzyme assay for NPC (AID 624030);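 note: purified P. pyralis luciferase at 10 nM with luciferin and ATP substrate; 0% = DMSO and -100% = full luciferase inhibition by PTC124 control; nearly all actives have a fitted effect of over 70% in size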
Procedure, shortened: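 Counter-screen for direct inhibition of the luciferase enzyme by approved-drug library compounds, run at 10 nM enzyme in 50 mM Tris acetate (final). Luminescence was read within 5 min of enzyme-buffer addition and normalized to PTC124 versus DMSO (0%).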

[10] = S16 Schwann cell PMP22 intronic element firefly luciferase assay (AID 624032); note: nearly all actives have a fitted effect of over 30% in size; note: potency is the fitted concentration of half-maximal effect;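 for activity change, negative = inhibition: plate controls were DMSO for no effect and PTC124 positive control mean for full effect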
Procedure, shortened: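 Rat S16 Schwann cells stably carrying a PMP22 intronic element-driven Fluc reporter were seeded overnight, then exposed to compounds for 24 h at 37 °C. Luminescence was normalized to PTC124 (positive control) and DMSO (0% activity).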

[11] = qHTS profiling for inhibitors of Plasmodium falciparum proliferation (AID 504749); note: nearly all actives have a fitted effect of over 60% in size; note: potency is the fitted concentration of half-maximal effect;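 for activity, negative = inhibition: 0% = DMSO vehicle and full inhibition = artemisinin control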; conditions: P. falciparum in erythrocytes, SYBR Green DNA, 72 h
Procedure, shortened: (§1)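 Fluorescence of SYBR Green-bound parasite DNA, read at 485/535 nm, served as the growth measure. Infected erythrocytes were cultured with compound 72 h; artemisinin (0.29 uM) and DMSO wells defined the normalization range.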

AS120 = experiment: as above; conditions: P. falciparum in erythrocytes, SYBR Green DNA, 72 h; series mostly up to 12.8 µM
Procedure, shortened: as §1

C2A = experiment: as above; conditions: P. falciparum in erythrocytes, SYBR Green DNA, 72 h; series mostly up to 12.8 µM
Procedure, shortened: as §1

CP238 = experiment: as above; conditions: P. falciparum in erythrocytes, SYBR Green DNA, 72 h; series mostly up to 12.8 µM
Procedure, shortened: as §1

CP250 = experiment: as above; conditions: P. falciparum in erythrocytes, SYBR Green DNA, 72 h; series mostly up to 12.8 µM
Procedure, shortened: as §1

CP252 = experiment: as above; conditions: P. falciparum in erythrocytes, SYBR Green DNA, 72 h; series mostly up to 12.8 µM
Procedure, shortened: as §1

HB3 = experiment: as above; conditions: P. falciparum in erythrocytes, SYBR Green DNA, 72 h; series mostly up to 12.8 µM
Procedure, shortened: as §1

SC27B = experiment: as above; conditions: P. falciparum in erythrocytes, SYBR Green DNA, 72 h; series mostly up to 12.8 µM
Procedure, shortened: as §1

[12] = biological target: Glucocorticoid receptor (Homo sapiens) (UniProt P04150); experiment: GR-EFC Redistribution (AID 451; calls by dose curve; note: potency is the fitted concentration of half-maximal effect); conditions: CHO-K1 GR-EFC translocation, beta-gal luminescence, 2 h
Procedure, shortened: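 CHO-K1 cells stably expressing nuclear-localized β-gal enzyme acceptor and GR fused C-terminally to the enzyme donor fragment; ligand-driven nuclear translocation restores β-gal by complementation. Compounds titrated up to 46 uM final, 2 h at 37 °C; luminescence read.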

[13] = measured here: cell count channel max response
[14] = measured here: lipid channel max response
[15] = at 12.8 µM (top of the series), parasite line A
[16] = at 12.8 µM (top of the series), parasite line B

Chain of 3',5'-cyclic-AMP phosphodiesterase 4B (Homo sapiens) (Q07343 whole entry, looked up): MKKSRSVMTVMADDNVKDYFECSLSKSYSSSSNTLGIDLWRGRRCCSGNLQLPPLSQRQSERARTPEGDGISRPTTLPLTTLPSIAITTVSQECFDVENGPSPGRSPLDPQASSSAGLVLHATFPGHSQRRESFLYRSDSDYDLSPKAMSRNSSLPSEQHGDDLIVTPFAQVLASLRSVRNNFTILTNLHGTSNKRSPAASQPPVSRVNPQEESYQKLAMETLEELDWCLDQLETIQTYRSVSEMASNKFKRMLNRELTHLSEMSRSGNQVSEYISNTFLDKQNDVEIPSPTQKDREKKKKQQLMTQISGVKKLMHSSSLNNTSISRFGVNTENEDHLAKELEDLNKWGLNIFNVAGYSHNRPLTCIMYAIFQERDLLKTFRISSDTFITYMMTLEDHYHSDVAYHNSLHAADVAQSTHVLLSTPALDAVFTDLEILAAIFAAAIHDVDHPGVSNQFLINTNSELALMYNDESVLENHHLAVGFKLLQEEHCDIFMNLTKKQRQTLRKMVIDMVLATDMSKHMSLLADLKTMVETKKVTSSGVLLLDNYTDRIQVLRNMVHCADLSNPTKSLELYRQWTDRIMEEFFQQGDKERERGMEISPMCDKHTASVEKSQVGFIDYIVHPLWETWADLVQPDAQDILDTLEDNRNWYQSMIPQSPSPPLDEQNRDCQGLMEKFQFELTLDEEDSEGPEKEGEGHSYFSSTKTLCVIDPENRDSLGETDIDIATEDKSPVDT
Chain of ATP-dependent 6-phosphofructokinase (Trypanosoma brucei brucei) (O15648 whole entry, looked up): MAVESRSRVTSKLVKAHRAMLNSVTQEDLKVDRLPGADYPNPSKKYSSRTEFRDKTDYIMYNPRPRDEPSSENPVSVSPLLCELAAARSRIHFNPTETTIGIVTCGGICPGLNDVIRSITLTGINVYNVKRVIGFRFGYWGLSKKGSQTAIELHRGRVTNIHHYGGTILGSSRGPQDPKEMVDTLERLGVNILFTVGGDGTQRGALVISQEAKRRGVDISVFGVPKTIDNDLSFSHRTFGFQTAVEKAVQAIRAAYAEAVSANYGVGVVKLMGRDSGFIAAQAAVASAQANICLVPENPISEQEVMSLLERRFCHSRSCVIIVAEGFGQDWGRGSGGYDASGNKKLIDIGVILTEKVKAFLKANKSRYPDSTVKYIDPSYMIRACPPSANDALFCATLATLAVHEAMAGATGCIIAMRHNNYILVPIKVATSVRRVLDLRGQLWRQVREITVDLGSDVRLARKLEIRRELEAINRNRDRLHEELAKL
Chain of Ubiquitin carboxyl-terminal hydrolase 1 (Homo sapiens) (O94782 whole entry, looked up): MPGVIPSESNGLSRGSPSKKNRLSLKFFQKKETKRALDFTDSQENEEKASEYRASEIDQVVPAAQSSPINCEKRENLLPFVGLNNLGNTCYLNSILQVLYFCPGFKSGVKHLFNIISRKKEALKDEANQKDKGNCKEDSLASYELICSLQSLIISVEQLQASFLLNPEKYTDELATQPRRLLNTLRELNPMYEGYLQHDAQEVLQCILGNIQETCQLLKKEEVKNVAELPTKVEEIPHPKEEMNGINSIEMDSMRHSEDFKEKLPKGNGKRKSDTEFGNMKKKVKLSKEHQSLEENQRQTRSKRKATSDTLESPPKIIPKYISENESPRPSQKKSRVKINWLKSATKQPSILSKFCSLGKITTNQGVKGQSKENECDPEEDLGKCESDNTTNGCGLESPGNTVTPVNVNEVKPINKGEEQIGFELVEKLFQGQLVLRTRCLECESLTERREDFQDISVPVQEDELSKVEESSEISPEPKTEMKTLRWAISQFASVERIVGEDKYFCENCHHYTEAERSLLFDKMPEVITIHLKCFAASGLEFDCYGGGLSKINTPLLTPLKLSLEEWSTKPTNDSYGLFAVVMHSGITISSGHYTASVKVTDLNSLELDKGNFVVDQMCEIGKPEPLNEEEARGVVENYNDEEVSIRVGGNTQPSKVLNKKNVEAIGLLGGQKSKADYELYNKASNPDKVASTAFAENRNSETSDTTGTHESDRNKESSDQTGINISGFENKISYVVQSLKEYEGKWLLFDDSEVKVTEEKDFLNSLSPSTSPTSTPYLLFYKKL
Chain of Glucocorticoid receptor (Homo sapiens) (P04150 whole entry, looked up, the tested form may be a part): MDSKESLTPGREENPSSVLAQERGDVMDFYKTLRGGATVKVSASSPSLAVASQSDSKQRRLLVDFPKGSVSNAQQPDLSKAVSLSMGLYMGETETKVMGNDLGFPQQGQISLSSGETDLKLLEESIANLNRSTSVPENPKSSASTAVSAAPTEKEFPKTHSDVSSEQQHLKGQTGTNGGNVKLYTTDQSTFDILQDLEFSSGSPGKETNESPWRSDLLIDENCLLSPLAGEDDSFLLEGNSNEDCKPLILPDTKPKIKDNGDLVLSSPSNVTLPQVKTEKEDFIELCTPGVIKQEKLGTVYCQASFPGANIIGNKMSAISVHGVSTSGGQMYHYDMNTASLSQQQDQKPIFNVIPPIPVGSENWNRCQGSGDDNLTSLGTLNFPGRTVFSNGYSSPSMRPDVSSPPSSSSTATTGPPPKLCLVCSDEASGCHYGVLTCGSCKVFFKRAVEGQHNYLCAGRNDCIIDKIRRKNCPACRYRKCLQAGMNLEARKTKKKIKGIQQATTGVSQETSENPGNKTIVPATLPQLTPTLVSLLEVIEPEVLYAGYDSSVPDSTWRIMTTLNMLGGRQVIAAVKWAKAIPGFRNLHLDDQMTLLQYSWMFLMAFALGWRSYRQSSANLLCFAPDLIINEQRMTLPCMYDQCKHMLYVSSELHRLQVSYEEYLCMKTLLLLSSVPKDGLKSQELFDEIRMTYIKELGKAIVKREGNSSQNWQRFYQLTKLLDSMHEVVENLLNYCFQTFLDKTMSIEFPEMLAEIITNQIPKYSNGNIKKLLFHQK
Chain of Luciferin 4-monooxygenase (Photinus pyralis) (P08659 whole entry, looked up): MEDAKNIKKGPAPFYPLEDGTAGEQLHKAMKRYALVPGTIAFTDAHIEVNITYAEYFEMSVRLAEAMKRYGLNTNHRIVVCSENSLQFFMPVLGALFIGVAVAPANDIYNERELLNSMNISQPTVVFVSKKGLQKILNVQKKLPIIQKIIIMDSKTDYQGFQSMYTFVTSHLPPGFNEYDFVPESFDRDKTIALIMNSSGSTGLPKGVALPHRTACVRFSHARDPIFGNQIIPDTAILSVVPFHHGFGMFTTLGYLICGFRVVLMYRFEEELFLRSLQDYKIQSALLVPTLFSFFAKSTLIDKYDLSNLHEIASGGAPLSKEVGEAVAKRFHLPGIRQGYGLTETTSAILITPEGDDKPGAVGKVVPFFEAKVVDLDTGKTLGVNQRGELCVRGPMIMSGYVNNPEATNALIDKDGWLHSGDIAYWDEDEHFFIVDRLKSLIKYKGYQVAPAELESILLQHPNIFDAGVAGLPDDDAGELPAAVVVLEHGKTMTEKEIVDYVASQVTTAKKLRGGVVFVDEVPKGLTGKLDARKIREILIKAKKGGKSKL

CN(C)CCOC(=O)[C@@H](c1ccccc1)C1(O)CCCC1
2.88%: max response [6, 13]
inactive: outcome [1] | outcome [2] | Potency [3] > 20.6 µM | Potency [4] | outcome [5] | activity change, negative = inhibition [6] -1.19% | outcome [7] | Potency [8] | Potency [9] | Potency [10] | activity, negative = inhibition ([11]; at 28.7 µM (top of the series), parasite line A) 22.6% | activity, negative = inhibition ([11]; at 28.7 µM (top of the series), parasite line B) 8.77% | Potency (AS120) | Potency (C2A) | Potency (CP238) | Potency (CP250) | Potency (CP252) | Potency (HB3) | Potency (SC27B)
1.92%: max response [6, 14]

COC(=O)Nc1nc2ccc(SC(C)C)cc2[nH]1
-4.22%: max response [6, 14]
inactive: outcome [1] | outcome [2] | Potency [3] > 20.6 µM | Potency [12] > 20.6 µM | Potency [4] | outcome [5] | activity change, negative = inhibition [6] -1.67%
-2.31%: max response [6, 13]

C[N+]1(C)C[C@@H](O)C[C@@H]1C(=O)[O-]
-3.42%: max response [6, 14]
-1.48%: max response [6, 13]
inactive: outcome [1] | outcome [2] | Potency [3] > 20.6 µM | Potency [12] > 20.6 µM | Potency [4] | outcome [5] | activity change, negative = inhibition [6] -1.53% | Potency [8]

C[C@@H]1Cc2ccccc2N1NC(=O)c1ccc(Cl)c(S(N)=O)c1 (stereo partly specified)
inactive: outcome [1] | outcome [2] | Potency [4] | outcome [5] | activity change, negative = inhibition [6] -0.666% | outcome [7] | Potency [8] | Potency [9] | activity, negative = inhibition [11, 15] 15.9% | activity, negative = inhibition [11, 16] 17.7% | Potency (AS120) | Potency (C2A) | Potency (CP238) | Potency (CP250) | Potency (CP252) | Potency (HB3) | Potency (SC27B)
7.13%: max response [6, 14]
8.03%: max response [6, 13]
active: Potency [10] 3.46 µM

COCC(=O)Nc1c(I)c(C(=O)NC[C@@H](O)CO)c(I)c(C(=O)N(C)C[C@@H](O)CO)c1I
inactive: outcome [1] | outcome [2] | Potency [4] | outcome [5] | activity change, negative = inhibition [6] -0.947% | outcome [7] | Potency [9] | Potency [10] | activity, negative = inhibition [11, 15] -0.503% | activity, negative = inhibition [11, 16] -0.0954% | Potency (AS120) | Potency (C2A) | Potency (CP238) | Potency (CP250) | Potency (CP252) | Potency (HB3) | Potency (SC27B)
-5.27%: max response [6, 13]
-9.01%: max response [6, 14]

Clc1ccc(CC[C@H](Cn2ccnc2)Sc2c(Cl)cccc2Cl)cc1
active: Potency (AS120) 2.24 µM | Potency (HB3) 3.55 µM | Potency (SC27B) 3.98 µM
-3.86%: max response [6, 13]
inactive: outcome [1] | outcome [2] | Potency [3] > 20.6 µM | Potency [4] | activity change, negative = inhibition [6] 3.47% | outcome [7] | Potency [9]
-6.78%: max response [6, 14]
